Source: PubChem BioAssay (NCI)
The panel holds about 83,000 compounds, 20% with a hit somewhere; the sample as a whole holds those more often.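 Results are percent growth after 48 hours of single-concentration exposure. 100 means growth as in untreated cells, lower positive values show inhibition; negative values down to -100 show cell death.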 A number with no mark means an inactive call. Calls of active or inactive are those of the source. How the source made its calls: active means growth percent below 10; inactive means the rest.

These molecules were tested on NCI-H23 lung (assay: NCI-60 one-dose screen, 48 h (100 = growth as untreated, 0 = no growth, -100 = all killed)). Settings: 10 µM unless noted.

SMILES | growth
O=C(Cc1ccc(F)c(Cl)c1)Nc1cc(C2(C(F)(F)F)CC2)nn1CC1CCCCC1 | -2.27% (active)
O=C(S)CNC(=O)c1ccccc1 | 94.3%
COc1cc(CCC[P+](c2ccccc2)(c2ccccc2)c2ccccc2)c(OC)c(OC)c1OC | 77.9%
COc1cc2cc(Oc3ccc(NC(=O)Nc4ccc(Cl)c(C(F)(F)F)c4)cc3)c(C)nc2cc1OCCN1CCOCC1 | 10.5%
Cc1cc2nc3cc(C)c(N)cc3[n+](-c3ccccc3)c2cc1N | 39.8%
CN1CCN(c2ccc(-c3cc4c(Nc5ccc(F)c(Cl)c5)ncnn4c3)cc2)CC1 | 96.2%
COc1ccc(S(=O)(=O)n2cc(C3OC(c4cc(OC)c(OC)c(OC)c4)=NN3C(C)=O)c3ccccc32)cc1OC (centres undefined) | 79.5%
COc1nc2ccc(C)cc2cc1-c1nc2c(cnn2-c2ccccc2)c(=O)[nH]1 | 80.5%
Cc1cccc2c3c(sc12)C(c1ccc(Cl)cc1)C(C#N)=C(N)O3 (centres undefined) | 21.4%
CN(C)c1ccc2nc3ccc(=[N+](C)C)c([N+](=O)[O-])c-3sc2c1 | 9.52% (active)
Cc1ccc(C(=O)N/N=C/c2cccc(Oc3ccccc3)c2)cn1 | 70.7%
Cc1c(C(=O)N[C@@H](Cc2ccccc2)C(=O)C(=O)NCc2ccc(F)cc2)[nH]c2ccccc2c1=O | 101%
Cc1c(C(=O)NCCCc2ccccc2)sc2ncc(-c3ccc(Br)cc3)n12 | 91.7%
COc1ccc(-c2conc2-c2ccccc2)cc1 | 29.1%
Cc1ccccc1C(=O)NN | 104%
CCS(=O)(=O)c1ncnc2nc[nH]c12 | 111%
CCCCC[C@H](O)C/C=C1/C(=O)C=C[C@@H]1C/C=C\CCCC(=O)O | 74.6%
C=C1CC[C@H](C(C)C)[C@@H]2[C@H]1[C@H]1CC(=C)[C@@H](O)CC[C@@](C)(O)[C@@H]2O1 | 81.6%
COc1ccc(-c2[nH]c3ccc(OC)cc3c2/C=C(\C#N)S(=O)(=O)c2ccccc2)cc1 | 24.9%

SMILES | growth
COc1ccc(C(=O)n2nc(-c3ccccc3)nc2N)cc1OC | 93.9%
O=c1ccn(Cc2cn(-c3c4ccccc4nc4ccccc34)nn2)c(=O)[nH]1 | 94%
CC/C=C\C[C@@H](O)C/C=C1/C(=O)C=C[C@H]1C/C=C\CCCC(=O)OC | 22.3%
CCCCn1c(=O)c(-c2cc(-c3ccc(Cl)cc3)nc(-c3ccc(Cl)cc3)c2)cc2cc(Cl)ccc21 | 105%
Cc1nc2cnc(N)c(C#Cc3cncc(C(=O)Nc4ccc(CN5CCN(C)CC5)c(C(F)(F)F)c4)c3)c2nc1C | -9.47% (active)
O=C1/C(=C/c2ccc(F)cc2)Sc2c(Br)cccc21 | 50%
Cc1ccc(-c2nc(N3CCN(C(=O)c4ccc(OC(F)(F)F)cc4)CC3)c3ccccc3n2)cc1 | 94.9%
CCOC(=O)c1c2c(n(-c3ccc(C#N)cc3)c1-c1ccccc1)C=CCC2 | 89.3%
CCOc1c(B(O)O)cccc1-c1nc2ccc3[nH]ncc3c2c2c1CCCC2 | 60.1%
CCOC(=O)C1=C(N)Oc2c(sc3c(CC)cccc23)C1c1ccc(F)cc1 (centres undefined) | 47%
CCCCCCn1c(-c2ccc(C(=O)O/N=C(\N)c3ccc4ccccc4c3)cc2)nc(-c2ccccc2)c1-c1ccccc1 | 44.3%
C=C(C)C1CCC2(C)OC2C1 (centres undefined) | 111%
Clc1ccc(C(/C=C/c2sc(Cl)nc2Cl)=N/Nc2cc(Cl)cc(Cl)c2)cc1 | 92.2%
c1ccc2c(-c3nc(-c4c[nH]c5ccncc45)cs3)c[nH]c2c1 | 74.4%
c1ccc(CO[C@H]2CO[C@H]3[C@@H]2OC[C@@H]3Oc2ccc(Nc3ncnc4ccsc34)cc2)cc1 | 62.6%
COc1cc2cc(Oc3ccc(NC(=O)Nc4ccc(Cl)c(Cl)c4)cc3)c(C)nc2cc1OCCN1CCOCC1 | 58.9%
Cc1nc2ccccc2c(/C=C/c2ccccc2)c1C(=O)/C=C/c1ccc(C(F)(F)F)cc1 | -33.6% (active)
CCOC(=O)c1nc(Nc2ccc(C(C)=O)cc2)sc1C | 94.1%
CCOC(=O)Nc1ccc(-c2nc(-c3cccc(OCCN4CCOCC4)c3)c(-c3ccnc(Br)c3)[nH]2)cc1 | 47.3%

These molecules were tested on NCI-H226 lung in the same assay as above. Settings: 10 µM unless noted.

SMILES | growth
O=C(Cc1ccc(F)c(Cl)c1)Nc1cc(C2(C(F)(F)F)CC2)nn1CC1CCCCC1 | 14.5%
O=C(S)CNC(=O)c1ccccc1 | 101%
COc1cc(CCC[P+](c2ccccc2)(c2ccccc2)c2ccccc2)c(OC)c(OC)c1OC | 88.8%
COc1cc2cc(Oc3ccc(NC(=O)Nc4ccc(Cl)c(C(F)(F)F)c4)cc3)c(C)nc2cc1OCCN1CCOCC1 | 34.9%
Cc1cc2nc3cc(C)c(N)cc3[n+](-c3ccccc3)c2cc1N | 71.2%
CN1CCN(c2ccc(-c3cc4c(Nc5ccc(F)c(Cl)c5)ncnn4c3)cc2)CC1 | 89%
COc1ccc(S(=O)(=O)n2cc(C3OC(c4cc(OC)c(OC)c(OC)c4)=NN3C(C)=O)c3ccccc32)cc1OC (centres undefined) | 93.2%
COc1nc2ccc(C)cc2cc1-c1nc2c(cnn2-c2ccccc2)c(=O)[nH]1 | 92%
Cc1cccc2c3c(sc12)C(c1ccc(Cl)cc1)C(C#N)=C(N)O3 (centres undefined) | 26.4%
CN(C)c1ccc2nc3ccc(=[N+](C)C)c([N+](=O)[O-])c-3sc2c1 | 73.2%
Cc1ccc(C(=O)N/N=C/c2cccc(Oc3ccccc3)c2)cn1 | 66.9%
Cc1c(C(=O)N[C@@H](Cc2ccccc2)C(=O)C(=O)NCc2ccc(F)cc2)[nH]c2ccccc2c1=O | 89%
Cc1c(C(=O)NCCCc2ccccc2)sc2ncc(-c3ccc(Br)cc3)n12 | 102%
COc1ccc(-c2conc2-c2ccccc2)cc1 | 70.5%
Cc1ccccc1C(=O)NN | 113%
CCS(=O)(=O)c1ncnc2nc[nH]c12 | 94.2%
CCCCC[C@H](O)C/C=C1/C(=O)C=C[C@@H]1C/C=C\CCCC(=O)O | 83.7%
C=C1CC[C@H](C(C)C)[C@@H]2[C@H]1[C@H]1CC(=C)[C@@H](O)CC[C@@](C)(O)[C@@H]2O1 | 95.2%

SMILES | growth
COc1ccc(-c2[nH]c3ccc(OC)cc3c2/C=C(\C#N)S(=O)(=O)c2ccccc2)cc1 | 72.3%
COc1ccc(C(=O)n2nc(-c3ccccc3)nc2N)cc1OC | 79.9%
O=c1ccn(Cc2cn(-c3c4ccccc4nc4ccccc34)nn2)c(=O)[nH]1 | 102%
CC/C=C\C[C@@H](O)C/C=C1/C(=O)C=C[C@H]1C/C=C\CCCC(=O)OC | 8.9% (active)
CCCCn1c(=O)c(-c2cc(-c3ccc(Cl)cc3)nc(-c3ccc(Cl)cc3)c2)cc2cc(Cl)ccc21 | 104%
Cc1nc2cnc(N)c(C#Cc3cncc(C(=O)Nc4ccc(CN5CCN(C)CC5)c(C(F)(F)F)c4)c3)c2nc1C | 3.74% (active)
O=C1/C(=C/c2ccc(F)cc2)Sc2c(Br)cccc21 | 79.4%
Cc1ccc(-c2nc(N3CCN(C(=O)c4ccc(OC(F)(F)F)cc4)CC3)c3ccccc3n2)cc1 | 83.6%
CCOc1c(B(O)O)cccc1-c1nc2ccc3[nH]ncc3c2c2c1CCCC2 | 54.3%
CCOC(=O)C1=C(N)Oc2c(sc3c(CC)cccc23)C1c1ccc(F)cc1 (centres undefined) | 49.5%
C=C(C)C1CCC2(C)OC2C1 (centres undefined) | 98.8%
Clc1ccc(C(/C=C/c2sc(Cl)nc2Cl)=N/Nc2cc(Cl)cc(Cl)c2)cc1 | 90.1%
c1ccc2c(-c3nc(-c4c[nH]c5ccncc45)cs3)c[nH]c2c1 | 78.5%
c1ccc(CO[C@H]2CO[C@H]3[C@@H]2OC[C@@H]3Oc2ccc(Nc3ncnc4ccsc34)cc2)cc1 | 80.3%
COc1cc2cc(Oc3ccc(NC(=O)Nc4ccc(Cl)c(Cl)c4)cc3)c(C)nc2cc1OCCN1CCOCC1 | 57.7%
Cc1nc2ccccc2c(/C=C/c2ccccc2)c1C(=O)/C=C/c1ccc(C(F)(F)F)cc1 | -42.2% (active)
CCOC(=O)c1nc(Nc2ccc(C(C)=O)cc2)sc1C | 98.8%
CCOC(=O)Nc1ccc(-c2nc(-c3cccc(OCCN4CCOCC4)c3)c(-c3ccnc(Br)c3)[nH]2)cc1 | 56.3%
